Measurements from PubChem BioAssay AID1567 (National Center for Advancing Translational Sciences (NCATS), 2009).
Inconclusive results are not listed. Entries that show only a call come without a potency. Active and inactive are the calls of the source. Calls come from the whole dose curve; as a rule, active = well fitted inhibition curve with a large enough effect; inconclusive = small, poorly fitted or top-dose-only effect, or effect the other way; inactive = no such curve, though single readings can be large or run the other way.

Biological target: Thyroid hormone receptor beta (Homo sapiens) (UniProt P10828)
Sequence (P10828 whole entry, looked up): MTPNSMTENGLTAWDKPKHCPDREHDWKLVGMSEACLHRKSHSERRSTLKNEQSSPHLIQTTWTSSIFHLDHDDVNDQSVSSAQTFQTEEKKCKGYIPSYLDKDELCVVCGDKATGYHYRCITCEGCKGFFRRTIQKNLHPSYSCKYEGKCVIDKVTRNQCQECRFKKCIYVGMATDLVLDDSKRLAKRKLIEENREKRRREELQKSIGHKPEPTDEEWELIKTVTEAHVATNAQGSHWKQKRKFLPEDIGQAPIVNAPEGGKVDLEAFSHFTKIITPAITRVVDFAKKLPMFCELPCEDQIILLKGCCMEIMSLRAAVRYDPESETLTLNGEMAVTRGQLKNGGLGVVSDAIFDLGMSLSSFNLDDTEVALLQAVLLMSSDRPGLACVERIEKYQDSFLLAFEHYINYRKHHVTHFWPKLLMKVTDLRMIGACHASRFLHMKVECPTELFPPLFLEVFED
Assay: Cell-based Gene Reporter Secondary Assay to Characterize qHTS Inhibitors of the Interaction of Thyroid Hormone Receptor and Steroid Receptor Coregulator 2
Text: NIH Molecular Libraries Probe Production Network [MLPCN] NIH Chemical Genomics Center [NCGC] MLPCN Grant: DK058080 Assay Provider: R. Kip Guy, St. Jude Children's Research Hospital NCGC Assay Overview: Thyroid receptor (TR) regulates many homeostatic processes including basal metabolism, cardiovascular function, body weight, and lipid trafficking. TR modulators are potential therapeutics for obesity and hyperlipidemias but current thyroid analogs have undesirable side effects, particularly cardiac stimulation. This secondary assay characterized selected actives identified in the qHTS for Inhibitors of the Interaction of Thyroid Hormone Receptor and Steroid Receptor Coregulator 2. The human follicular thyroid carcinoma cell line WRO (kindly provided by Dr. M. D. Ringel) stably expresses TRbeta and a luciferase reporter gene fused to TR response element. The addition of T3 ligand elevates expression of the TRE luciferase reporter. This assay measures the transcriptional activity of compounds.
NCGC Assay Protocol Summary: Cells were maintained in RPMI 1640 culture medium supplemented with 10% heat-inactivated FBS, 0.33 mg/ml hygromycin, 0.33 mg/ml geneticin, 50 units/ml penicillin, 50 ug/ml streptomycin. […] Following incubation, plates were equilibrated at ambient temperature for 30 min, 30 ul of Bright-Glo (Promega) was added and luminescence was detected by an EnVision (PerkinElmer).

Row | SMILES | Potency
1 | CCCCCn1c(N)c(C(=O)NCc2cccs2)c2nc3ccccc3nc21 | inactive
2 | COP(=S)(OC)Oc1ccc([N+](=O)[O-])cc1 | 3.98 µM (active)
